Rows were chosen to be rich in hits. Some 3.5% of all compounds tested hit in one or more screens of this group.
PG9 binder – binds the HIV-1 gp120 antibody PG9 | TR-FRET gp120-PG9 antibody binding | inhibition, % at 6.7 µM | hit rate 0.43% among 360,000; in the data active = inhibition above about 8.5%
DNMT1 inh – DNMT1 (human) enzyme inhibition | DNMT1 molecular beacon, Hinp1I cleavage, fluorescence | inhibition (reported as % activation of signal), % at 10 µM | AID 588458 | hit rate 0.83% among 360,000 | P26358; in the data active = inhibition above about 50%
rCAG RNA binder – molecules binding r(CAG) RNA repeats. r(CAG) RNA repeat, TO-PRO-1 dye displacement fluorescence. inhibition, % at 3 µM. AID 651821. hit rate 1.3% among 370,000;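 active = inhibition above the plate cutoff, the mean of all test compounds on that plate plus 3 SD, cut at about 35% in these data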;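 note: higher means more dye released from RNA so lower well fluorescence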
UHRF1 binding – blocks human UHRF1 binding to methylated DNA; hit rate 0.75% among 370,000; UHRF1 binding to methylated oligo, TR-FRET; AID 687016; inhibition, % at 4.4 µM; in the data active = inhibition above about 21%;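 note: UHRF1 SRA domain binding a hemimethylated CpG hairpin DNA probe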
LEDGF integ inh – blocks HIV-1 LEDGF/p75-dependent DNA integration | TR-FRET IN-LEDGF/p75 DNA integration, Eu/Cy5 | inhibition, % at 3.7 µM | hit rate 0.64% among 370,000 | AID 743269;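 active = inhibition above the screen-wide mean plus 3 SD, cut at about 13% in these data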;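 note: signal is the Cy5 over europium emission ratio at 671 and 618 nm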
MBD2 DNA inh – MBD2-methylated oligo binding inhibition. Q9UBB5. AID 686964. TR-FRET, MBD2 binding to methylated oligonucleotide. hit rate 0.31% among 370,000. inhibition, % at 4.4 µM; in the data active = inhibition above about 13%
DNMT1 confirm – DNMT1 inhibition confirmation, single concentration | shares compounds with DNMT1 inh | DNMT1 molecular beacon HinP1I cleavage, fluorescence | inhibition, % at 10 µM | hit rate 8% among 2,300 | AID 602385;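 active = average inhibition of at least 30% in the single-concentration confirmation test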
DNMT1 interf – beacon fluorescence artifact counter-screen; shares compounds with DNMT1 inh; DNMT1 molecular beacon spectral interference counterscreen, fluorescence 485/520; activation (fluorescence interference), % at 10 µM; hit rate 1% among 2,300;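 active = activation of at least 30% at 10 µM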;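 note: DNMT1 catalytic domain with a HinP1I cleavage step and a FAM/dabcyl DNA beacon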
Hits are given with their value; 0 = inactive; - = no result given.

SMILES | PG9 binder | DNMT1 inh | rCAG RNA binder | UHRF1 binding | LEDGF integ inh | MBD2 DNA inh | DNMT1 confirm | DNMT1 interf
COc1cccc(C(=O)Nc2ccc3c(c2)C(=O)c2ccccc2C3=O)c1 | 0 | 74 | 0 | 0 | 0 | 0 | 0 | 0
CCOC(=O)CCCCC(=O)NC(CO)C(=O)NC (stereo not given) | 0 | 59 | 0 | 0 | 0 | 0 | 0 | 0
Cc1ccc(NC(=O)CN2C(=O)S/C(=C\c3cc(C)n(C)c3C)C2=O)cc1 | 0 | 0 | 0 | 0 | 0 | 0 | - | -
CC1Sc2ccc(C(=O)N(CCc3ccccc3)Cc3ccccc3)cc2NC1=O (stereo not given) | 0 | 83 | 0 | 0 | 0 | 0 | 0 | 0
O=C(COC(=O)c1ccc(F)cc1Cl)NC1CC1 | 0 | 0 | 0 | 0 | 0 | 0 | - | -
CNC(C#Cc1ccccc1)c1ccccc1C(F)(F)F (stereo not given) | - | - | - | 0 | 0 | 0 | - | -
Cc1ccc(CN2C(=NC(=O)CCC(=O)O)SC3CS(=O)(=O)CC32)cc1 (stereo not given) | 0 | 0 | 0 | 0 | 0 | 0 | - | -
FC(F)(F)c1cc(Cl)c2nc(-c3ccc(Cl)cc3)c(Cc3ccccc3)n2c1 | 0 | 0 | 0 | 0 | 0 | 0 | - | -
Cc1csc(N=Cc2ccc([N+](=O)[O-])o2)n1 | 0 | 86 | 0 | 22 | 21 | 0 | 0 | 0
COc1cccc(NC(=O)COc2ccc(C(=O)N3CCN(C)CC3)cc2)c1 | 0 | 0 | 0 | 0 | 0 | 0 | - | -
Nc1ccccc1Sc1c[nH]c2ccccc12 | 0 | 0 | 0 | 0 | 0 | 0 | - | -
C=C(C)C1(O)OC(=O)C=C1OC (stereo not given) | 0 | 53 | 0 | 0 | 0 | 0 | 0 | 0
CCOC(=O)c1c(NC(=O)CSc2nnc(C)o2)sc(C)c1C | 0 | 58.7 | 0 | 0 | 0 | 0 | 0 | 0
CCOC(=O)C1(C)CCN1C(=O)c1ccco1 (stereo not given) | 0 | 0 | 0 | 0 | 0 | 0 | - | -
O=C(Nc1ccc(N2CCCC2)cc1)c1ccc(Br)o1 | 0 | 81 | 0 | 0 | 0 | 0 | 0 | 0
CC1CCN(S(=O)(=O)c2ccc(-c3nnc(SCc4cccnc4)o3)cc2)CC1 | 0 | 55 | 0 | 0 | 0 | 0 | 0 | 0
COc1cccc(/C=C2/SC(=S)N(CCCC(=O)Nc3ccc(O)cc3)C2=O)c1 | 0 | 0 | 0 | 0 | 0 | 0 | - | -
Cc1cc(-c2ccco2)c(C#N)c2nc3ccccc3n12 | 0 | 69.3 | 0 | 0 | 0 | 0 | 0 | 0
O=C(COC(=O)CCN1C(=O)/C(=C\C=C\c2ccccc2)SC1=S)Nc1ccc(Br)cc1 | 0 | 67 | 0 | 0 | 0 | 0 | 0 | 0
Cc1ccccc1OCCC(=O)OCC(=O)Nc1c(C)nn(-c2ccccc2)c1C | 0 | 0 | 0 | 0 | 0 | 0 | - | -
O=C(O)c1cc([N+](=O)[O-])ccc1-c1ccc([N+](=O)[O-])cc1C(=O)O | 0 | 61 | 0 | 0 | 0 | 0 | 0 | 0
COc1ccc(CCNc2ccc(C(CC(N)=O)NC(=O)Cc3ccc(Br)cc3)cc2[N+](=O)[O-])cc1 (stereo not given) | 0 | 55 | 0 | 0 | 0 | 0 | 0 | 0
Cc1ccc(/C=C/C(=O)Nc2nnc(SCc3ccc(C#N)cc3)s2)o1 | 0 | 0 | 0 | 0 | 0 | 0 | 0 | 0
CCOCc1nnc(NC(=O)C2CCN(C(=O)c3ccco3)CC2)s1 | 0 | 0 | 0 | 0 | 0 | 0 | - | -
CC(C)C(NC(=O)c1ccc(C(C)(C)C)cc1)C(=O)Nc1ccc(N2CCOCC2)cc1 (stereo not given) | 0 | 0 | 0 | 0 | 0 | 0 | - | -
SMILES | PG9 binder | DNMT1 inh | rCAG RNA binder | UHRF1 binding | LEDGF integ inh | MBD2 DNA inh | DNMT1 confirm | DNMT1 interf
CCOC(=O)c1c(NC(=O)N/N=C/c2ccccc2OCC)sc(C(C)=O)c1C | 0 | 55.7 | 0 | 0 | 0 | 0 | 0 | 0
CCN(CC)C(=O)c1cccc(-c2csc(C(C)(O)c3ccncc3)n2)c1 (stereo not given) | 0 | 0 | 0 | 0 | 0 | 0 | - | -
CC(/C=C/c1ccc(O)cc1)=NNc1ccccc1 | 0 | 0 | 0 | 0 | 0 | 0 | - | -
COc1cc(C(=S)N2CCCC2)ccc1OCc1ccccc1 | 0 | 0 | 0 | 0 | 0 | 0 | - | -
CC(=O)c1ccc(N2CCN(C(=O)Cc3n[nH]c(=O)c4ccccc34)CC2)cc1 | 0 | 66 | 0 | 0 | 0 | 0 | 0 | 0
O=C(Nc1nnc(-c2ccccc2F)s1)Nc1ccccc1F | 0 | 52.7 | 0 | 0 | 0 | 0 | 0 | 0
Cc1ccnc(NC(=O)COC(=O)C23CC4CC(CC(C4)C2)C3)n1 | 0 | 70 | 0 | 0 | 0 | 0 | 0 | 0
